RXFP1 ag – activates the human relaxin receptor RXFP1; AID 2676; Potency, µM (top dose mostly 57.5 µM), inactives show at the top dose activation, actives largely listed as activators; HEK293T-RXFP1 cAMP TR-FRET, 30 min; response scale: percent of porcine relaxin response, buffer zero; Q9HBX9; hit rate 0.3% among 370,000; also: potency is read from the fitted curve at half-maximal effect; % is scaled to controls: 0 for no effect and ±100 for the full control effect; nearly all actives have a fitted effect of over 60% in size
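cAMP rise read by TR-FRET after 30 min, 37C compound exposure (up to 58 uM) in RXFP1-transfected HEK293 cells with Ro 20174 present. EC50 from Hill-equation fits, with 29 nM porcine relaxin as 100% and buffer as basal.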
RXFP1 antag – RXFP1 (human) relaxin receptor antagonism; Q9HBX9; activity change, negative = inhibition, % at 57.5 µM; hit rate 0.59% among 350,000; HEK293-RXFP1, relaxin-stimulated cAMP HTRF, 30 min; stronger effect = lower value;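 active = activity change of -60% or lower, but not beyond a set lower limit; inconclusive = change between -60% and -40%, or beyond the set limit; inactive = change above -40%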; also: % is scaled to controls: 0 for no effect and ±100 for the full control effect
PTHR1 ag – PTHR1 (human) receptor agonism | hit rate 0.075% among 410,000 | Q03431 | Potency, µM (series often up to 115 µM), without a hit: at the top dose activation, usual class: activators | HEK293 GP2 PTHR1 cells, GloSensor cAMP luminescence, 1 h; also: potency is read from the fitted curve at half-maximal effect; nearly all actives have a fitted effect of over 55% in size
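HEK-293-derived GP2 cells expressing PTHR1 and a GloSensor cAMP reporter, 3,000/well, plated overnight, given luciferin plus IBMX (each 0.5 mM as added) for 1 h at 37 °C, then compound for 1 h at 37 °C. Luminescence was read after 15 min at room temperature.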
GRP78 ERSR act – inducers of ER stress response in human glioma cells. U87-MG GRP78 promoter luciferase reporter, 16 h. hit rate 0.02% among 420,000. Potency, µM, for the others: top-dose activation, usual class: activators; also: potency is read from the fitted curve at half-maximal effect; series mostly up to about 76 µM; % of control where 0% means no effect; nearly all actives have a fitted effect of over 35% in size
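ERSR induction read as luciferase luminescence (Bright-Glo, 10 min at room temperature) in stably transfected human U87-MG glioma cells exposed to compounds for 16 h, using GRP78 as sensor.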
KCNH2 WT inh – blocks the wildtype human KCNH2 potassium channel | hit rate 0.37% among 340,000 | activity change, % at 1.84 µM | U2OS, BacMam KCNH2, thallium flux FluxOr; stronger effect = lower value;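 active = maximum activity change below -70%; inconclusive = maximum activity change between -70% and -50%; inactive = maximum activity change above -50%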; also: % is scaled to controls: 0 for no effect and ±100 for the full control effect
Target sequence (Q12809 whole entry, looked up): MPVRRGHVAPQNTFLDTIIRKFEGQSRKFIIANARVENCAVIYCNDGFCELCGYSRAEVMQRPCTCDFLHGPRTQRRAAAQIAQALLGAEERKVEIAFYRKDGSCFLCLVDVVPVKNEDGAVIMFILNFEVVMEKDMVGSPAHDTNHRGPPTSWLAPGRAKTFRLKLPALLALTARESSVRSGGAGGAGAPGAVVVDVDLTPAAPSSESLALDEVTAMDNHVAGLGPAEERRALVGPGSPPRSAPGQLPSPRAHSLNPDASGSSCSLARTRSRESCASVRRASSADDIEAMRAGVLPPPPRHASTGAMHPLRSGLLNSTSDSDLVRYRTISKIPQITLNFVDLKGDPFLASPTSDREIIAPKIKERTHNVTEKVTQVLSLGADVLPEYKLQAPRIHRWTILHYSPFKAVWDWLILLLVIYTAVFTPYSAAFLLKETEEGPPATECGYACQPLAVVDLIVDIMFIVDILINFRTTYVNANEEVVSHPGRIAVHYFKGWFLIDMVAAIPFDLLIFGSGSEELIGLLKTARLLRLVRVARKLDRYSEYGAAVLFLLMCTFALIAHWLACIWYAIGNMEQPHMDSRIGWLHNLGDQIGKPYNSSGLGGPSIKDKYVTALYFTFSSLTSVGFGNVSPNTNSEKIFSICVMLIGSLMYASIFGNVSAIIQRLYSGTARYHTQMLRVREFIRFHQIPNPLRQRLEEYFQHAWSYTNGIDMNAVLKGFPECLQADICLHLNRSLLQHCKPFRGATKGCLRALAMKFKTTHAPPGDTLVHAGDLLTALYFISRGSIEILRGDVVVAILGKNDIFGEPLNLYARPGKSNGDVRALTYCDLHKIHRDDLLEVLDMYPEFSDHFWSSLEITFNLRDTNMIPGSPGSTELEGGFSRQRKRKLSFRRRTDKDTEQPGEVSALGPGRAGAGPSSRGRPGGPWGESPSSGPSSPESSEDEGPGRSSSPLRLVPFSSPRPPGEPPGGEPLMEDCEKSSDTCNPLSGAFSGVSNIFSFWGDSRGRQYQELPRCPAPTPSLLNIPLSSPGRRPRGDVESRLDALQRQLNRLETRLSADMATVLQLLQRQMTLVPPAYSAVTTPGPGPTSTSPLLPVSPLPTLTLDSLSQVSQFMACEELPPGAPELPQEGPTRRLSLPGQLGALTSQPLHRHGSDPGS
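U2OS cells were transduced with wild-type KCNH2 virus (2.03 x 10^8 / mL) for 4 h at room temperature, then cultured overnight at 37 C. Thallium flux was read with FluxOr dye. Rate constants were normalized to DMSO controls.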
KCNH2 3.1 block – KCNH2 3.1 (human) potassium channel inhibition; U2OS KCNH2 3.1, thallium flux FluxOr; stronger effect = lower value; activity change, % (tested at about 1.8 µM); hit rate 0.95% among 340,000;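 active = maximum activity change below -70%; inconclusive = maximum activity change from -70% to -50%; inactive = maximum activity change above -50%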;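 also: thallium influx rate constant from kinetic fluorescence after stimulation buffer; % is scaled to controls: 0 for no effect and ±100 for the full control effect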
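U2OS cells transduced with KCNH2 3.1 mutant virus (1.77 x 10^8 /mL, 4 h), plated overnight at 37 C, loaded 45 min with FluxOr dye plus Red40 quencher. Thallium flux rate constant from kinetic reads after stimulation buffer, normalised to controls.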
* marks the source's active call; other numbers are inactive results; i = inactive; u = inconclusive; x = no result shown; [ ] = another dose, or the depositor's remark. Rows were chosen to be rich in hits. Some 1.4% of all compounds tested hit in one or more screens of this group. Unless noted, calls follow the shape of the dose curve; as a rule, active = well fitted curve in the direction sought with a large enough effect; inconclusive = small, poorly fitted or top-dose-only effect, or another doubt; inactive = no such curve, though single readings can be large; an effect the other way counts as inactive or inconclusive.

SMILES	RXFP1 ag	RXFP1 antag	PTHR1 ag	GRP78 ERSR act	KCNH2 WT inh	KCNH2 3.1 block
O=C(O)CN1C(=O)/C(=C\c2cccc(OCc3ccccc3)c2)SC1=S	-0.8%	7.3	-71.5%	3.1%	-8.6	3.3
CCN1CCN(C(c2cccs2)C(C)NC(=O)C(=O)N2CCCCC2)CC1 (stereo unspecified)	0.7%	u	i	-0.6%	2.7	12.0
Cn1nccc1C(=O)N/N=C/c1cccnc1	3.2%	0.1	i	5.3%	-5.3	-4.4
COC(=O)c1c(NC(=S)Nc2ccccc2Cl)sc(C)c1C	7.8%	-107.2*	i	2.7%	0.3	17.6
COc1cc(/C=N/NC(=O)C2CCN(CC(O)COCc3ccccc3)CC2)ccc1O (stereo unspecified)	-0.2%	-3.5	i	-2.1%	-128.2*	-99.1*
CCC(C)(C)C1CCc2c(sc(NC(=O)c3ccccc3C(=O)O)c2C#N)C1 (stereo unspecified)	0.2%	-69.3*	-12.2%	3.9%	-3.3	-4.9
COc1ccc(N2C(=O)CCSC23C(=O)N(Cc2ccc(F)cc2)c2ccccc23)cc1 (stereo unspecified)	-0.4%	-82.0*	-21.2%	2.3%	x	x
COc1ccc(S(=O)(=O)N2CCC(C(=O)N[C@H](C(=O)NCc3ccncc3)C(C)C)CC2)cc1	3.4%	-16.8	i	-2.8%	7.7	0.7
COc1cc(Br)cc(/C=C/c2ccc3cccc(O)c3n2)c1O	0.0%	5.1	i	8.1%	-6.8	0.9
COc1ccc2sc(-c3ccc(S(C)(=O)=O)cc3)c(C(=O)NCCc3c[nH]c4ccccc34)c2c1	x	x	-0.2%	-1.0%	x	x
Cc1ccc2[nH]c(=O)cc(C(=O)OCC(=O)c3ccc(F)cc3)c2c1	0.1%	-5.6	i	-3.1%	5.9	0.1
CCN(CC)c1ccc2cc(-c3nc4ccccc4[nH]3)c(=O)oc2c1	9.2%	8.1	-17.3%	-5.2%	-93.3*	-112.2*
O=c1c2ccccc2ncn1Cc1ccc(Cl)c(Cl)c1	-2.3%	0.7	-9.1%	-1.8%	-8.4	11.7
CCCC(=O)OCCNc1cc(Sc2nccn2C)c2nonc2c1[N+](=O)[O-]	10.5%	-80.8*	i	-14.2%	-13.1	x
COc1ccc(S(=O)(=O)Nc2cc3c(cc2NCc2ccccc2)n(C)c(=O)n3C)cc1	28.2µM*	4.1	-24.8%	-1.4%	x	x
CCCCN(C)C(=S)Nc1ccsc1C(=O)OC	0.6%	-21.3	i	1.0%	-7.4	-154.5*
CCOc1ccccc1N(CC)C(=O)c1ccc2c(=O)n3c(nc2c1)CCCCC3	-0.5%	-20.1	-41.9%	0.1%	-22.6	8.2
O=C1C=CC(=O)c2c(O)c(N3CCN(CCOCCO)CC3)c(Br)c(O)c21	x	-105.0*	-31.8%	-13.9%	2.7	6.4
COc1ccc(NC(=O)c2cc(-c3ccccc3)on2)cc1OC	-4.1%	3.5	i	-6.6%	3.9	-76.5*
COC(=O)c1sc(NC(=S)NC(=O)c2ccccc2F)nc1C	35.5µM*	-4.1	-12.1%	-1.0%	1.7	6.4
CC(=O)c1c(C)[nH]c(C(=O)OCC(=O)NCC(C)C)c1C	1.2%	-10.2	-16.2%	-6.2%	4.4	20.1
C=CCNC(=O)/C(C#N)=C/c1cc(Br)ccc1OC	2.2%	-67.7*	-12.6%	15.7%	-1.4	-2.4
CN1CCc2c(sc(NC(=O)CSc3ccc(F)cc3)c2-c2nc3ccccc3s2)C1	-30.3%	-95.6*	4.5%	-5.9%	x	x
CC(=O)c1ccc(N2CCN(C(=O)c3n[nH]c4ccccc34)CC2)cc1	2.5%	-7.3	-38.9%	2.9%	4.7	-12.3
COc1ccc(CN(C)CC(=O)Nc2ccc(N3CCOCC3)cc2)cc1OC	-0.6%	13.0	i	-0.3%	13.8	5.9
SMILES	RXFP1 ag	RXFP1 antag	PTHR1 ag	GRP78 ERSR act	KCNH2 WT inh	KCNH2 3.1 block
O=C(COC(=O)/C=C/c1ccc(OC(F)F)cc1)Nc1ccc(S(=O)(=O)N2CCCC2)cc1	5.2%	9.8	-39.5%	-4.1%	-3.8	-47.9
COc1ccc(OC)cc1	x	x	-16.3%	-3.0%	0.0	-8.3
CCCCNC(=O)COC(=O)c1ccccc1F	0.0%	-15.2	-1.7%	0.1%	-130.6*	9.1
CSc1ccc(CN2CCC(CO)(Cc3ccc(Cl)cc3)CC2)cc1	-1.1%	-81.4*	-15.5%	-1.7%	-32.8	-100.5*
O=C(Nc1cccc(S(=O)(=O)N2CCCC2)c1)c1ccc2c(c1)OCO2	-0.7%	-7.8	-6.7%	0.9%	-1.3	0.3
CCc1ccc(NC(=O)Cn2nnc(C(=O)NCCc3ccccc3)c2N)cc1	2.4%	x	-18.7%	-3.1%	x	x
COc1ccccc1Nc1ncnc2c1c(C)c(C)n2CCCN(C)C	3.7%	-5.8	-22.1%	0.2%	-2.9	0.8
CCOC(=O)COc1ccc2c(C)cc(=O)oc2c1C(=O)c1ccccc1	3.4%	-9.1	-4.8%	u	-0.5	-5.6
O=C(NCC1CCCO1)C(=O)N/N=C/c1cc(Cl)ccc1O (stereo unspecified)	1.6%	-19.7	-35.0%	-4.7%	-0.5	2.1
CC(C)N1CCc2c(sc(NC(=O)c3ccc4ccccc4c3)c2C(N)=O)C1	-2.6%	-73.8*	i	-5.2%	3.4	-16.3
CC(=O)Nc1ccc(SC[C@H](Cc2ccccc2)N2CC[C@@H](C(C)(C)C)CCC2=O)cc1	-0.2%	x	-32.8%	1.4%	-12.8	-96.8*
CN1CCCC(CNC(=O)c2cnn(-c3nccc(-c4cccs4)n3)c2C2CC2)C1 (stereo unspecified)	x	x	x	-2.9%	x	x
O=C(CN1C(=O)COc2ccc(S(=O)(=O)N3CCCCCC3)cc21)Nc1cccc(Cl)c1	4.3%	2.7	-78.7%	-2.4%	x	x
CCCCCC(=O)N1CC2(CC(c3cccc(NC(=O)COc4ccc(Cl)cc4)c3)=NO2)C[C@@H]1C(N)=O (stereo partly specified)	0.0%	x	-90.9%	-4.3%	-90.9*	-74.4*
COc1ccc(-c2nc(CCNC(=O)c3cccs3)cs2)cc1	-0.5%	-25.8	-95.2%	-3.4%	18.5	29.9
Cn1c(SCc2ccc(C(C)(C)C)cc2)nnc1C1COc2ccccc2O1 (stereo unspecified)	-1.4%	-68.6*	-84.2%	0.2%	-0.6	2.4
CC(C)CCn1cnc2c(cnn2-c2ccc(F)cc2)c1=O	-1.7%	-3.7	-64.8%[57.5 µM]	5.2%	-181.2*	-136.7*
COc1ccc(N2C(=O)CCSC23C(=O)N(Cc2ccc(F)cc2)c2ccccc23)cc1Cl (stereo unspecified)	-0.1%	u	i	-0.4%	x	x
